# From PubChem BioAssay
# The entries come from a sample that favours hits as a whole.
# RmlC RmlD mix: inhibitors of RmlC and RmlD coupled enzymes | RmlC/RmlD coupled enzyme inhibition, 384-well mixture HTS | inhibition, % at 5.5 µM | 110,000 compounds, 0.39% hits; in the data active = inhibition above about 30%, passing the limit was not always enough
# HIV RNase H inh: blocks HIV-1 RNase H cleavage of RNA/DNA duplex | RT-RNase H RNA/DNA duplex cleavage, fluorescence | inhibition, % at 10 µM | 65,000 compounds, 1.9% hits; in the data active = inhibition above about 50%
# RmlCD fluor art: counter-screen for RmlC/RmlD inhibitors: fluorescence artifact; RmlC/RmlD assay fluorescence artifact counter-screen; AID 1696; 360 compounds, 96% hits; calls only; shares compounds with RmlC RmlD mix; call rule not given here;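 also: compound alone with no enzyme and no substrates present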
# An asterisk follows results filed as active; i = inactive; . = not tested or not shown; + = active, no number.
SMILES,RmlC RmlD mix,HIV RNase H inh,RmlCD fluor art
COc1ccc(-c2cc(C(F)(F)F)n3nc(C(=O)N(C)Cc4ccccc4)cc3n2)cc1OC,.,.,+
CN(C)CCNc1oc(-c2ccccc2F)nc1C#N,46*,-9,+
CN(C(=O)c1cnccn1)c1nnc(-c2cccnc2)s1,.,-7,.
Cc1oc2ccccc2c1-c1cn2c(n1)SCC2,52*,3,+
N=c1c(C(=O)NC2CCCC2)cc2c(=O)n3ccccc3nc2n1C1CCCC1,85*,-11,+
Cc1c(C)c2cc(Cl)c(O)c(CN(C)C)c2oc1=O,63*,-7,+
O=C(O)CCNC(=O)c1ccc(N=Nc2ccc(O)c(C(=O)O)c2)cc1,4,.,.
CCCc1cc(NCC2CCCO2)n2c(nc3ccccc32)c1C#N (stereo not given),102*,.,+
COc1ccc(-n2ncc3c(N4CCCCC4)ncnc32)cc1,-7,-12,.
N#Cc1ccccc1NC(=O)Nc1cccc(Cl)c1,44*,-12,+
C=CCN(CC=C)C(=O)c1ccccc1NC(=O)c1ccccc1C,-14,.,.
Cn1c(Cl)c(/C=N/OC(=O)c2ccc(Cl)cc2)c2ccccc21,-13,.,.
Cc1nn(-c2ccccc2)c(Cl)c1C(=O)Nc1nnc(C2CCCC2)s1,12,-19,.
CCOC(=O)C1=C(N)OC2=C(C(=O)CC(C)(C)C2)C1c1ccco1 (stereo not given),-3,-5,.
CC(=O)c1ccc(-c2nc3ccccc3n2C)o1,151*,2,+
O=C1CC(N2CCN(C/C=C/c3ccccc3)CC2)C(=O)N1Cc1cccs1 (stereo not given),-8,5,.
CCOCC(=O)Nc1c(C(=O)Nc2ccc(OC)cc2OC)oc2ccccc12,-7,17,.
CC1(c2nnc(Cc3ccccc3)o2)CC(c2cccnc2)=NO1 (stereo not given),-11,.,.
COC(=O)c1c(C#N)c(N)nc2c1CCC2,67*,-6,+
Cc1ccc(NS(=O)(=O)c2ccc(OCC(=O)N3CCOCC3)cc2)cc1,13,.,.
Nc1c(C(=O)NC2CCCC2)c2nc3ccccc3nc2n1/N=C/c1cccnc1,.,-22,.
CC1CC(C)(C)NC(=O)O1 (stereo not given),5,-6,.
CCC(=O)c1cc2c(C)cc(=O)oc2c(C)c1OC,-4,.,.
COc1cc(OC)cc(OCC(O)Cn2ccnc2)c1 (stereo not given),-8,-14,.
COC(=O)c1ccc([C@H]2C=C(C(=O)O)O[C@@H](OCc3ccc(CO)cc3)C2)cc1,1,.,.
SMILES,RmlC RmlD mix,HIV RNase H inh,RmlCD fluor art
COC(=O)c1ccc2c(c1)C(C)(C)C(/C=C/c1ccc(OC)c(OC)c1OC)=[N+]2C,45*,.,+
O=c1oc2c(CN3CCOCC3)c(O)c(Cl)cc2c2c1CCCC2,29,-4,.
COc1ccc(C2OC34CCCCC3C(C#N)(C#N)C2(C#N)C(=N)O4)cc1 (stereo not given),64*,.,+
Cc1ccc(-n2c(=O)c(C#N)cc3c(=O)n4ccccc4nc32)cc1,.,-8,.
C=CCn1c2ccccc2c2nnc(SCN3C(=O)c4ccccc4C3=O)nc21,50*,-22,i
COc1ccc(-c2cn3ccccc3n2)cc1OC,40,-8,.
CC[C@@]1(O)C(=O)OCc2c1cc1n(c2=O)Cc2cc3c(CN(C)C)c(O)ccc3nc2-1,38*,.,+
CC(C)(C)NC(=O)Cc1ccc(S(=O)(=O)N2CCCC2)s1,-7,.,.
COc1ccc(-c2nnc3sc(C4CCCCC4)nn23)cc1OC,-6,-1,.
Cc1ccc(-c2cc(C(=O)Nc3ccccc3C)c3ccccc3n2)o1,-38,.,.
O=c1cc(C(F)(F)F)c2sc(N3CCCCC3)nc2[nH]1,65*,0,+
CCCn1c(-c2cccs2)nc2nc3ccccc3nc21,81*,.,+
Cc1ccc2[nH]c3c(=O)n(CCN4CCOCC4)cnc3c2c1,7,.,.
CCCCc1cc(=O)oc2cc(C)cc(OCC(=O)O)c12,25,-2,.
CCOc1ccc(CCNC(=O)c2cc3sccc3n2CC)cc1OCC,7,.,.
COc1cc(C2CC(=O)N3CN(Cc4ccco4)CSC3=C2C#N)ccc1OCc1ccccc1 (stereo not given),7,11,.
CCOC(=O)c1ccc(-c2ccc(CO)o2)cc1,62*,.,+
S=C(c1ccc(-c2cc(Cl)ccc2Cl)o1)N1CCOCC1,-22,-39,.
CC(C)Cc1cc(C(=O)N2CCN(C(c3ccccc3)c3ccccc3)CC2)no1,5,.,.
O=C(COC(=O)c1ccc(Br)o1)NCc1ccco1,-3,9,.
COc1ccc(-c2c[n+]3c4n2CCCCC4=C(c2ccccc2)C3)cc1,91*,.,+
CN(C)CCNC(=O)c1coc(=O)c(Br)c1,62*,-3,+
CCCCOC(=O)C1=C(C)NC2=C(C(=O)CCC2)C1c1cc(OC)ccc1OC (stereo not given),.,-44,.
Cc1c(O)c(CN2CCCCC2)cc2c3c(c(=O)oc12)CCC3,91*,4,+
CCc1c(C)sc(NC(=O)CC#N)c1C#N,-169,38,.
SMILES,RmlC RmlD mix,HIV RNase H inh,RmlCD fluor art
COc1ccc(C(=O)c2ccc(OC)c3cccc(O)c23)cc1OC,-11,.,.
CCOC(=O)c1ccc2c(c1)nc(SCc1cn3ccsc3n1)n2CC,-6,-17,.
CC(=O)c1c(C)[nH]c(C(=O)CSc2nnc(-c3ccccc3)o2)c1C,-7,.,.
Cc1nc(-c2ccc(Cl)cc2)sc1C1(C)CC(c2ccc(C#N)cc2)=NO1 (stereo not given),8,.,.
COc1cc(SC)ccc1C(=O)Nc1ccc2c(c1)OCCO2,-9,-74,.
CCC(=O)Nc1c(OC(=O)CC)ccc2c(C)cc(=O)oc12,+,-9,+
O=C1c2ccccc2C(=O)N1CSc1nnc2c3ccccc3n(CCc3ccccc3)c2n1,-7,.,.
O=C(O)c1cc(C(F)(F)F)nc2c(C(F)(F)F)cccc12,-6,.,.
CCc1c(C)c2ccc(O)c(CN(C)C)c2oc1=O,131*,-9,+
COc1ccc(OC)c(C2CC(=O)N3CN(c4ccccc4)CSC3=C2C#N)c1 (stereo not given),2,4,.
O=C(O)Cc1c[nH]c2ccc(O)cc12,66,.,.
CC1(C)CC(=O)c2sc(N3CCCCC3)nc2C1,-5,-1,.
CC(=O)c1ccc(/C=C/c2nc3ccccc3n2C)o1,.,.,+
COc1ccc(N2CCN(c3ncnc4c3cnn4-c3ccc(C)cc3C)CC2)cc1,8,4,.
Cc1c(O)c(CN2CCCC2)cc2c3c(c(=O)oc12)CCC3,106,-12,.
C#C[C@]1(O)CC[C@H]2[C@@H]3CCC4=Cc5oncc5C[C@]4(C)[C@H]3CC[C@@]21C,7,.,.
O=C(NS(=O)(=O)c1ccc2c(c1)OCCO2)c1ccccc1,10,-7,.
COc1ccc2ccccc2c1C1CC(=O)N2CN(Cc3ccco3)CSC2=C1C#N (stereo not given),3,6,.
CCOC(=O)N1CCC2(CC1)C(C#N)=C(N)OC1=C2C(=O)CC(C)C1 (stereo not given),-10,.,.
COC(=O)C1=CN(CC2CCCO2)C=C(C(=O)OC)C1c1ccccc1C(F)(F)F (stereo not given),8,.,.
N#Cc1c(N)n(CCNC(=O)c2cccs2)c2nc3ccccc3nc12,37*,-11,+
